Screening data: PubChem BioAssay, National Center for Advancing Translational Sciences (NCATS)
Rab9 promoter act – Rab9 promoter activation; Huh7 Rab9 promoter-luciferase reporter, luminescence, 24 h; Potency, µM (top dose mostly 9.22 µM), without a hit: at the top dose activation, negative = inhibition, hits mostly activators; hit rate 2.8% among 320,000; AID 485297; note: % of control where 0% means no effect; nearly all actives have a fitted effect of over 60% in size
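Measured in stably transfected Huh7 cells bearing a Rab9 promoter–luciferase construct: 24 h compound treatment at 37 °C, followed by luminescence detection.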
ELG1 genotox – inducers of genotoxicity in HEK293T ELG1-luciferase cells. HEK293T ELG1-luciferase reporter, luminescence, 16 h. Potency, µM (highest dose often 46 µM), inactives show top-dose activity change, positive = activation, most hits filed as activators. hit rate 1.3% among 330,000; note: % of control where 0% means no effect; nearly all actives have a fitted effect of over 60% in size
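HEK293T cells expressing luciferase-tagged ELG1 were treated with compound or DMSO for 16 hr at 37°C. Luciferase activity was then read after 30 min with ONE-Glo at room temperature; rising signal flags genetic stress.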
NPC1 prom act – NPC1 promoter activation. Huh7 NPC1 promoter luciferase reporter, 24 h. AID 485313. Potency, µM (highest dose often 9.22 µM), inactives show at the top dose activation, actives largely listed as activators. hit rate 2.4% among 320,000; note: % of control where 0% means no effect; nearly all actives have a fitted effect of over 60% in size
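Compounds in DMSO were transferred onto Huh7 NPC1-luciferase reporter cells pre-incubated 2 h; after 24 h at 37 °C, Amplite reagent was dispensed and luminescence recorded 10 min later.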
FLuc modulator – inhibits or activates purified firefly luciferase, miR-21 counter-screen; AID 588342; P08659; Potency, µM (doses to about 57.5 µM), for inactives: at the highest dose activity change, negative = inhibition, usual class: inhibitors; purified FLuc, Km substrates, luminescence inhibition; hit rate 6.9% among 360,000;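 note: plate controls were vehicle for no effect and reference inhibitor for full effect; nearly all actives have a fitted effect of over 55% in size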
Target sequence (P08659 whole entry, looked up): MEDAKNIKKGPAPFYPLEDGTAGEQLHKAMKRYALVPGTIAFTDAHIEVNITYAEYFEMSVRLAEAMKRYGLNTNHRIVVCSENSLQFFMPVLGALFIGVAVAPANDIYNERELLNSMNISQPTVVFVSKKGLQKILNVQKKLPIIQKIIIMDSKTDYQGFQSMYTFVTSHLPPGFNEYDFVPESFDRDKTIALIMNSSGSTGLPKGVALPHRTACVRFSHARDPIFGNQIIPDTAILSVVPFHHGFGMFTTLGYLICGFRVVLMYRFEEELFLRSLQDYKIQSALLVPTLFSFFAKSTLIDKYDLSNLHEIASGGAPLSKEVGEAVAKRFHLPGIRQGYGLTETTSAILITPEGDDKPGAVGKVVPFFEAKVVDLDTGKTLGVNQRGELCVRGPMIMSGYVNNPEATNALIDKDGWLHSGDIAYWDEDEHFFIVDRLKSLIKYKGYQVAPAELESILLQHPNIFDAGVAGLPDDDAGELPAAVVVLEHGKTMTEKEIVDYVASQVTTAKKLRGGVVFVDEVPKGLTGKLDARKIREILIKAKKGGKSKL
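Purified P. pyralis luciferase (10nM final) with 10uM D-luciferin and 10uM ATP (Km levels) in 50mM Tris acetate pH 7.5, 10mM Mg acetate, 0.01% Tween-20, 0.05% BSA; qHTS 6-point titration, ~60 µM downward; luminescence read.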
SMN2 splice up – increases expression of the SMN2 splice variant | HEK293 SMN2-luciferase splicing reporter, luminescence, 30-36 h | Potency, µM (series often up to 46.1 µM), for inactives: at the top dose activity change, positive = activation, hits mostly activators | hit rate 2.8% among 210,000 | AID 1458; note: % of control where 0% means no effect; nearly all actives have a fitted effect of over 55% in size
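qHTS luciferase splicing reporter: luminescence rises when SMN2 exon 7 is included in transfected HEK293 cells. Compound exposure lasted 30-36 h at 37C, with 4.5 mM final sodium butyrate as control, followed by a ONE-Glo read.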
* hit, by the source's call; ? = inconclusive; . = not tested or not shown; [ ] = another dose, or the depositor's remark. Rows were chosen to be rich in hits. Some 7.4% of all compounds tested hit in one or more screens of this group. Calls come from the whole dose curve; as a rule, active = well fitted curve in the direction sought with a large enough effect; inconclusive = small, poorly fitted or top-dose-only effect, or another doubt; inactive = no such curve, though single readings can be large; an effect the other way counts as inactive or inconclusive. Potency is the fitted concentration of half-maximal effect.

SMILES	Rab9 promoter act	ELG1 genotox	NPC1 prom act	FLuc modulator	SMN2 splice up
COc1ccc(C(=O)COc2ccccc2N2C(=O)C3C4C=CC(C4)C3C2=O)cc1 (stereo unspecified)	?	?	?	0%	19%
Cc1cc(O)c(NC(=O)c2ccco2)cc1C	27%	?	26%	30µM*	11µM*
Cc1ccc(-c2nc(=S)c3c(n2Cc2cccnc2)CC(C)(C)OC3)cc1	-2%	4%	-7%	-2%	.
Cc1ccc(O)c(/C=N/NC(=O)c2[nH]ncc2Br)c1	?	16µM*	?	4.3µM*	0%[1.84 µM]
CCOC(=O)CSc1nc(-c2ccc3c(c2)OCO3)ccc1C#N	0.79µM*	?	2.5µM*	5.4µM*	11%
COCCn1c(SCC(=O)NN2C(=O)NC(C)(c3ccccc3)C2=O)nnc1-c1ccncc1 (stereo unspecified)	-1%	0%	3%	1%	.
O=C(COC(=O)C12CC3CC(CC(C3)C1)C2)NCCc1ccccc1	-2%	2%	0%	-12%	22%
CCCNC(=O)[C@H]1O[C@@H]1C(=O)N[C@H](C(=O)N1CCC[C@H]1C(=O)OC)[C@@H](C)CC	.	.	.	.	-88%
Cc1nnc(SCc2ccc(C(=O)Nc3cc(Cl)ccc3C)cc2)s1	-6%	0%	-1%	15µM*	-29%
CCOC(=O)C1C(=O)C=C(Nc2ccccc2F)CC1c1ccccc1 (stereo unspecified)	?	12%	?	17µM*	?
Cc1nn(CC(=O)NCCCN2CCCC2)c(=O)c2nn(-c3ccccc3)c(C)c12	-11%	3%	-5%	6%	.
COc1ccc2oc(=O)c(C(=O)NCCc3c(C)[nH]c4ccc(Br)cc34)cc2c1	.	.	.	-1%	1%
COC(=O)c1cc(-c2ccccc2)nc2nc(SC)[nH]c(=O)c12	-4%	-2%	0%	?	.
CCC(=O)NC(=S)Nc1ccc2oc(-c3ccc(OC)cc3)nc2c1	?	16µM*	2µM*	-4%	7.9µM*
Cc1ccc(C(=O)Nc2nc3ccc(S(C)(=O)=O)cc3s2)o1	2.5µM*	?	2.8µM*	3µM*	4µM*
O=C(O)c1ccc(N=Nc2c(O)[nH]c3cc(Cl)ccc23)cc1	0.1µM*	9.2µM*	0.32µM*	0.85µM*	.
COc1ccc(/C(C)=N/NC(=O)c2nc(C)cc(C)n2)cc1	?	5.6µM*	?	24µM*	11µM*
O=C(CSc1nc2ccccc2o1)NCc1ccc2c(c1)OCO2	3%	21µM*	-1%	?	?
O=C(Nc1ccccc1)Nc1ccc2ncoc2c1	?	?	?	12µM*	11µM*
COc1ccc(C(=O)N/N=C/c2ccc3cccc(O)c3n2)cc1	-7%	-5%	-6%	?	.
O=C(CSc1nc(O)c(Cc2ccccc2)c(=O)[nH]1)Nc1nnc(SCc2ccccc2)s1	11%	2%	-5%	11µM*	.
Nc1c(C(=O)NCc2ccc3c(c2)OCO3)nnn1Cc1ccc(Br)cc1	6%	3%	-1%	2%	.
CC(NC(=O)COC(=O)COc1cccc2c1OC(C)(C)C2)c1ccccc1 (stereo unspecified)	1%	-3%	-4%	5%	.
O=C(NCCc1ccccn1)c1nc(Cn2ccc([N+](=O)[O-])n2)no1	3%	0%	-2%	0%	.
COc1cccc(/C=N/NC(=O)C(C)n2nc(C)c([N+](=O)[O-])c2C)c1O (stereo unspecified)	-30%	?	-13%	7.6µM*	?
SMILES	Rab9 promoter act	ELG1 genotox	NPC1 prom act	FLuc modulator	SMN2 splice up
CCOC(=O)C(C)On1c(-c2ccc(Cl)cc2)nc2ccc([N+](=O)[O-])cc21 (stereo unspecified)	18%	12%	29%	15µM*	-4%
CCOC(=O)C(CC(=O)Nc1nc(C(C)=O)c(C)s1)C(C)c1ccccc1 (stereo unspecified)	4%	-5%	-5%	0%	.
O=C(NC1CCCCCCC1)c1ccc(CNc2c(N3CCOCC3)c(=O)c2=O)cc1	-1%	2%	-2%	-17%	21%
Cc1nc2cc(NC(=O)N3CCCCC3)ccc2n1C	30%	?	20%	?	13µM*
O=C(/C=C/c1ccccc1)c1ccccn1	?	19%	?	1.3µM*	-11%
Nc1nc(-c2ccc(F)cc2)cs1	?	?	13%	?	-3%
O=C(O)c1cc(N/N=C/c2c[nH]c3ccccc23)ccc1Cl	1.6µM*	?	2µM*	6.7µM*	.
CC(C)(C)C(=O)COC(=O)c1ccccc1O	-4%	0%	0%	-17%	-12%
c1ccc(CSCc2nc3ccccc3[nH]2)cc1	2.5µM*	?	?	19µM*	?
Cc1cc(C)nc(Nc2nc3ccccc3s2)n1	?	?	?	?	3.2µM*
CC(C)c1cc(=O)[nH]c(N2CCN(Cc3ccc4c(c3)OCO4)CC2)n1	-1%	0%	-1%	6%	.
O=C(NCc1ccccc1F)C1CCCN1S(=O)(=O)c1ccc(F)cc1 (stereo unspecified)	2%	-4%	0%	-3%	.
COc1cc(OC)cc(-c2nnc(SCc3c(F)cccc3Cl)o2)c1	3.5µM*	?	3.2µM*	?	21%
C=CCNc1nc(Cl)nc(Nc2ccc(OCC)cc2)n1	-6%	1%	-2%	4%	0%
O=C(Nc1cccnc1)C1COc2ccccc2O1 (stereo unspecified)	-3%	1%	0%	-3%	-5%
CCN1C(=O)[C@H]2[C@@H](c3ccc(-c4ccc(F)cc4)c(OC)c3)N[C@@](Cc3ccccc3)(C(=O)OC)[C@H]2C1=O	.	-6%	.	.	.
O=C(NCCO)Nc1ccc2nsnc2c1	0%	0%	-4%	1%	-2%
Cn1nnc2cc(C(=O)Nc3ccc(Cl)cc3)ccc21	3.5µM*	?	?	-14%	18%
O=C(Cc1ccsc1)NNC(=O)c1ccccc1O	12%	7%	16%	?	.
CC(=O)Oc1cc2c(cc1Cl)C(c1cccs1)CC1(CC(C)(C)NC(=S)N1)O2 (stereo unspecified)	-10%	-6%	1%	-1%	.
Cc1cc(N2CCC(C)CC2)nc2ccc(NC(=O)CCC(=O)N3CCN(c4ccccc4F)CC3)cc12	.	.	.	4.8µM*	-12%
O=c1[nH]c(/C=C/c2cccc3ccccc23)nc2ccccc12	?	15%	18%	-3%	15%
Cc1ccc(-c2nc3ccccc3c(=O)n2O)cc1	-4%	-5%	8%	1%	.
CC1CCCCN1S(=O)(=O)c1ccc(S(=O)(=O)N2CCN(C)CC2)cc1 (stereo unspecified)	0%	-3%	0%	1%	.
Cn1c2ccccc2c2cc(/C=N/NC(=O)c3cc(O)cc(O)c3)ccc21	?	6%	2%	24µM*	.
Cc1ccc(-c2cc(C(=O)NCCCN3CCCC3)c3ccccc3n2)cc1C	-9%	?	0%	?	.
